Hit rate of the full screen: of about 370,000 compounds, about 5,400 (1.5%) were called active.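 How the source made its calls: active means activation above the mean of all tested compounds plus 3 SD (cut at about 5.5% in these data); inactive means the rest.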 This excerpt belongs to a sample that is enriched for actives.
Each molecule was assayed on DAF-12 nuclear receptor (Haemonchus contortus) (assay: H. contortus DAF-12 nuclear receptor activators, primary screen, cell-based, luminescence, HEK293, lit1-tk-luc reporter (AID 652067;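 further: 100% = response to 3 µM Δ7-dafachronic acid high control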)). Settings: HEK293 hcDAF-12 lit1-tk-luc reporter, at 6.8 µM, stronger effect = higher value, 0% DMSO, 100% Δ7-dafachronic acid.

activation, inactive:
O=C(NCc1ccccc1)[C@@H]1CCCN1C(=O)[C@H]1CCCN1C(=O)c1cccc(Cl)c1 -0.09%
O=C(O)Cn1c(Cc2ccccc2)nc2ccccc21 0.35%
CCc1nonc1NC(=O)c1oc2ccc(Cl)cc2c1C 1.13%
COc1ccc(C)cc1NC(=O)C(OC(=O)c1cccc(S(=O)(=O)N(C)c2ccccc2)c1)c1ccccc1 (configuration not stated) 0.81%
O=S1(=O)c2c(NCc3ccco3)cccc2Oc2ccccc2CN1Cc1cn(Cc2cccc(C(F)(F)F)c2)nn1 -2.46%
COc1cc(C(=O)Nc2ncccc2C)ccc1OCC(=O)N1CCOCC1 -1.69%
Cc1cccc(C)c1NC(=O)C(c1ccc(C(F)(F)F)cc1)n1c(=O)c(-c2ccco2)nc2ccccc21 (configuration not stated) 0.34%
CC(C)(C)n1nc(C2CC2)c(Br)c1NC(=O)c1ccccc1F -0.41%
COc1cccc(C(=O)Nc2cc3c(cc2Br)OCCCO3)c1 3.75%
C=CCNc1nc(Nc2ccc(Cl)cc2)nc(OC)n1 -0.18%
Cc1ccnc(NC(=O)CCCOc2ccccc2)c1 2.54%
CC(=O)c1ccc(NC(=O)CSC(=S)N2CCCC2)cc1 4.8%
Cc1cccc(C(=O)Nc2c(-c3ccc(F)cc3)nc3ncccn23)c1 -3.14%
COC(=O)C1CN(CCc2ccccc2)CCS(=O)(=O)N1Cc1cccc(Cl)c1 (configuration not stated) -1.52%
Cc1cc(NS(=O)(=O)c2ccc(NC(=O)CSc3nnc(SCc4ccc(F)cc4)s3)cc2)nc(C)n1 0.88%
O=C1[C@@H](c2ccccc2)[C@@H](c2ccccc2)N1c1ccccc1 -1.98%
CCOCCCNC(=O)C(NC(=O)CNC(=O)c1ccccc1)c1ccc(OC)cc1 (configuration not stated) 1.22%
CN1[C@H](Cc2ccccc2)COc2cccc(N3CCSCC3)c2S1(=O)=O 3.54%
O=C(CN1C(=O)c2ccccc2S1(=O)=O)N1CCc2ccccc21 -5.07%
COCCNC(=S)N(C)[C@H]1C[C@H]2c3[nH]c4ccccc4c3CCN2C[C@H]1[C@H](C)O 1.74%
CCOC(=O)Cn1c2c(n(-c3ccc(F)cc3)c1=O)C=C(c1ccccc1)[C@@H](C)C(C(=O)N(C)C1CCCCC1)=C2 -0.1%
CC(C)C(C#CC1CC1)N(Cc1ccc2c(c1)OCO2)C(N)=NC(=O)/C=C/c1cccc(C(F)(F)F)c1 (configuration not stated) 0.1%
Cc1nc2ccccc2n1CC(O)c1ccccc1 (configuration not stated) 1.55%
Cc1ccc(NC(=O)N2c3ccccc3SC2c2ccco2)c(C)c1 (configuration not stated) 0.47%
Cc1cc(=O)[nH]c(SCC(=O)Nc2ccc(Cl)cc2C)n1 -1.08%
Cc1ccc(C)c(NC(=O)CCS(=O)(=O)c2ccccc2)c1 -3.65%
Cc1ccc2[nH]c(C(=O)O)c(NC(=O)c3ccccc3[N+](=O)[O-])c2c1 3.39%
COC(=O)C(NC(C)=O)(Nc1nc2c(s1)CCCC2)C(F)(F)F (configuration not stated) 1.23%
CCc1ccc(-c2nnn(Cc3nc4ccccc4s3)n2)cc1 3.01%
Fc1ccc2nc(COCc3nc4ccc(F)cc4[nH]3)[nH]c2c1 -1.16%
Cc1ccnc(N2C(=O)c3ccc([N+](=O)[O-])cc3C2=O)c1 -1.07%
CCOC(=O)[C@]12CCCC=C1N(CCCOC)C(=O)[C@@H]2CC(=O)N1CCOCC1 -0.67%
COc1ccc([C@H]2[C@H](C(C)=O)N3N=Cc4ccccc4C3C23C(=O)OC(C)(C)OC3=O)cc1 (some centres not stated) -0.72%
O=C(CSc1nc2sc3c(c2c(=O)n1-c1ccccc1)CCCC3)NN=Cc1ccc(OCc2ccccc2)cc1 -1.69%
O=C(COC(=O)c1cccc(Cl)c1)NC(=O)NCc1ccccc1 0.2%
O=C(Oc1ccc(-c2nc(-c3ccccn3)no2)cc1)c1ccccc1 0.86%
COc1ccc(/C(O)=C2/C(=O)C(=O)N(c3nc(C)c(C)s3)C2c2ccco2)cc1 (configuration not stated) 1.96%
Nc1nonc1-n1nnc(C(=O)N/N=C/c2ccc(Cl)cc2)c1-c1ccc2c(c1)OCO2 0.66%
C=CCN=C1NC(c2ccccc2)C(C(=O)OC)=C(C)N1Cc1ccc(C(F)(F)F)cc1 (configuration not stated) 0.87%
CN1C(=O)c2cc(NS(C)(=O)=O)ccc2OC[C@@H]2O[C@@H](CC(=O)NCc3ccc(-c4ccccc4)cc3)CC[C@H]21 0.33%
Cc1c2cnn(CC(=O)NCCCN3CC(C)CC(C)C3)c(=O)c2c(C)n1Cc1ccc(Cl)cc1 (configuration not stated) -1.23%
O=C(Nc1ccccc1)O/N=C1\CCCCC1c1ccc([N+](=O)[O-])cc1[N+](=O)[O-] (configuration not stated) -1.35%
S=c1c2[nH]cnc2ncn1CCSc1ncnc2nc[nH]c12 -0.28%
Cc1ccc(-n2c(SCC(=O)Nc3ccc4c(c3)OCO4)nnc2-c2ccccn2)cc1 -2.82%
COc1cccc(CNC(=O)[C@H]2CCCN2C(=O)[C@H]2CCCN2C(=O)c2cc(F)cc(F)c2)c1 -1.64%
CC(C)c1cc(C(=O)O)on1 -0.85%
COC(=O)[C@]12C[C@H](CC(=O)NCC34CC5CC(CC(C5)C3)C4)C(=O)N(Cc3ccc(Cl)cc3Cl)C1=C[C@H](COCc1ccccc1)O[C@@H]2C -1.65%
CS(=O)(=O)N(CC(=O)Nc1ccc(F)cc1F)c1cccc([N+](=O)[O-])c1 -0.66%
C[C@@H]1COc2cccc(N3CCCC3)c2S(=O)(=O)N1C -0.39%
COC(=O)c1ccc(NC(=S)Nc2cccc(C)n2)cc1 1.84%
CN(C)c1nc(N)nc(CSc2ccccn2)n1 0.13%
O=C(c1cccc(C(F)(F)F)c1)N1CC[C@H]2[C@H](CCCN2Cc2cc(F)cc(F)c2)C1 -0.81%
CC(C)N1CCCCC(NC(=O)C(C)(C)C)C1=O (configuration not stated) -1.93%
CCOC(=O)c1cc2c(nc1NC(=S)Nc1ccccc1)CC(C)(CC)OC2 (configuration not stated) -0.86%
N[C@@H](Cc1ccccc1)C(=O)N1CCC[C@@H]1C(=O)N1CCC2CCN(S(=O)(=O)c3ccccc3)CC21 (some centres not stated) -1.99%
CC(C)CNc1cccc2c1S(=O)(=O)N(Cc1cn(Cc3ccccc3C(F)(F)F)nn1)Cc1ccccc1O2 -1.42%
CS(=O)(=O)N(Cc1ccccc1Cl)c1ccc(C(=O)NCc2cccnc2)cc1 -2.13%
COc1ccccc1CCn1cnc(-c2ccccc2)c1C(C)C 0.67%
O=S1(=O)c2c(cccc2N2CC[C@H](O)C2)O[C@@H]2CCN1C2 -1.21%
CC(=O)C1C(c2ccc(Cl)cc2)c2c(n[nH]c2C)CC1(C)O (configuration not stated) -0.09%
COc1cc(OC)cc(-c2nc(=S)n3ccsc3n2)c1 1.3%
C=CCn1c(CCNC(=O)c2cccs2)n[nH]c1=S 1.16%
COc1cccc2cc(C(=O)N(C)C)c(=O)oc12 -0.74%
COCC(=O)N[C@@H]1C[C@@H]2O[C@@H](CO)CC[C@@H]2O[C@@H]1CCc1ccc(-c2ccccc2)cc1 -2.01%
O=C(CCCOc1ccccc1)Nc1cccc(C(=O)O)c1 -0.3%
CNC(=O)c1sc(Nc2ccc(OCc3ccccc3)cc2)nc1C -3.73%
COC(=O)c1cc2c(c3c4ccccc4n(S(=O)(=O)c4cccc(C)c4)c13)C(=O)N(Cc1ccccc1)C2 1.43%
COCC(C)NC(=O)c1ccc(Cl)c(Cl)c1 (configuration not stated) -2.09%
O=c1[nH]c2ccccc2s1 1.16%
COc1ccc(N2CCN(CCNS(=O)(=O)c3ccc(C(C)(C)C)cc3)CC2)cc1 -4.56%
O=C(OC12CCCN(C1)/C(=C/c1cccnc1)C2)C1CCCC1 (configuration not stated) -3.57%
c1csc(-c2nnc(SCc3nc4ccccc4[nH]3)o2)c1 0.87%
CC(=O)N1CCc2cc(S(=O)(=O)NCCC(=O)N3CCCC3)ccc21 1.64%

activation, active:
COc1ccc(C2=NOC(COC(=O)c3ccc4ccccc4n3)C2)cc1 (configuration not stated) 7.15%
FC(F)(F)c1ccccc1Cc1c(-c2ccccc2)nc2c3ccccc3ccn12 5.96%
NC(=O)c1ccccc1N=Cc1ccc2ccccc2c1 10.7%
C(=N\Nc1ccc2ccccc2n1)/c1ccc2c(c1)OCO2 7.26%
Cc1ccnc(Nc2nc3ccccc3s2)n1 9.2%
Cc1c(C=O)c2ccccc2n1CC(=O)O 9.3%
Cc1noc(C)c1/C=N/Nc1ccc2ccccc2n1 7.4%
COC(=O)c1ccccc1NC(=O)CSc1n[nH]c(-c2ccncc2)n1 5.75%
NC(=O)c1c(NC(=O)c2ccccc2)sc2c1CCCC2 7.46%
N#Cc1ccccc1NC(=O)COc1c(Br)cc(Br)c2cccnc12 5.88%
Cc1ccc(SCCSc2ncccn2)cc1 7.62%
Cn1c(=N)n(CC(O)c2ccccc2)c2ccccc21 (configuration not stated) 6.33%
O=C(N/N=C\C1CC=CCC1)c1ccc(Br)o1 (configuration not stated) 6.56%
CCN(CC)S(=O)(=O)c1cc(C(=O)Nc2ccccn2)ccc1C 5.61%
Brc1ccc2nc(N3CCCC3)sc2c1 9.08%
COc1ccc(-c2cc3ncccc3cn2)cc1 7.99%
Cc1cc(OCc2cc(C(=O)NCc3cc(C(C)C)no3)no2)cc(C)c1Cl 8.95%
Cc1nn(CCOc2ccccc2)c(=O)n1-c1ccccc1F 6.6%
Cc1c(Cl)cccc1NC(=O)NCc1ccc(C)n1C 6.25%

Reference: PubChem BioAssay AID652067 (The Scripps Research Institute Molecular Screening Center, 2013)
